Screening results (PubChem BioAssay)
Shown are actives, neighbours in structure and some others; about 7.3% of the full set was active somewhere.
ELG1 genotoxic = qHTS screen for small molecules that induce genotoxicity in human embryonic kidney (HEK293T) cells expressing luciferase-tagged ELG1 | hit rate 1.3% among 330,000 | HEK293T ELG1-luciferase reporter, luminescence, 16 h | Potency, µM (highest dose often 46 µM), for inactives: at the highest dose activity change, positive = activation, usual class: activators | AID 504466, 2011; also: % of control where 0% means no effect; nearly all actives have a fitted effect of over 60% in size
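Genotoxicity was scored as increased ELG1-luciferase reporter signal, measured by ONE-Glo luminescence (30 min, room temperature). Compound or vehicle exposure of the HEK293T reporter cells lasted 16 hr at 37°C.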
NPC1 promoter act = qHTS Assay for NPC1 Promoter Activators | hit rate 2.4% among 320,000 | Huh7 NPC1 promoter luciferase reporter, 24 h | Potency, µM (series often up to 9.22 µM), for the others: at the highest dose activation, most hits filed as activators; also: % of control where 0% means no effect; nearly all actives have a fitted effect of over 60% in size
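Quantitative HTS used a cell-based reporter: Huh7 cells stably bearing the NPC1 promoter upstream of luciferase were treated with compounds for 24 h, and promoter activation was read as luminescence.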
Rab9 prom act = qHTS Assay for Rab9 Promoter Activators; Huh7 Rab9 promoter-luciferase reporter, luminescence, 24 h; Potency, µM (titrated, usually from 9.22 µM), inactives show at the top dose activation, negative = inhibition, most hits filed as activators; hit rate 2.8% among 320,000; also: % of control where 0% means no effect; nearly all actives have a fitted effect of over 60% in size
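Luminescence read-out: Huh7 cells stably expressing Rab9-luciferase, treated 24 h with compound at 37 °C, then lysed with luciferase reagent for 10 min at ambient before reading.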
SMN2 splice enh = qHTS Assay for Enhancers of SMN2 Splice Variant Expression. hit rate 2.8% among 210,000. AID 1458, 2008. HEK293 SMN2-luciferase splicing reporter, luminescence, 30-36 h. Potency, µM (doses to about 46.1 µM), without a hit: at the highest dose activity change, positive = activation, most hits filed as activators; also: % of control where 0% means no effect; nearly all actives have a fitted effect of over 55% in size
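qHTS luciferase splicing reporter: luminescence rises when SMN2 exon 7 is included in transfected HEK293 cells. Compound exposure lasted 30-36 h at 37C, with 4.5 mM final sodium butyrate as control, followed by a ONE-Glo read.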
FLuc counter = qHTS profiling assay for firefly luciferase inhibitor/activator using purifed enzyme and Km concentrations of substrates (counterscreen for miR-21 project); AID 588342, 2011; Potency, µM (titrated, usually from 57.5 µM), without a hit: top-dose activity change, negative = inhibition, most hits filed as inhibitors; hit rate 6.9% among 360,000; purified FLuc, Km substrates, luminescence inhibition;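 also: plate controls were vehicle for no effect and reference inhibitor for full effect; nearly all actives have a fitted effect of over 55% in size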
Target sequence (P08659 whole entry, looked up): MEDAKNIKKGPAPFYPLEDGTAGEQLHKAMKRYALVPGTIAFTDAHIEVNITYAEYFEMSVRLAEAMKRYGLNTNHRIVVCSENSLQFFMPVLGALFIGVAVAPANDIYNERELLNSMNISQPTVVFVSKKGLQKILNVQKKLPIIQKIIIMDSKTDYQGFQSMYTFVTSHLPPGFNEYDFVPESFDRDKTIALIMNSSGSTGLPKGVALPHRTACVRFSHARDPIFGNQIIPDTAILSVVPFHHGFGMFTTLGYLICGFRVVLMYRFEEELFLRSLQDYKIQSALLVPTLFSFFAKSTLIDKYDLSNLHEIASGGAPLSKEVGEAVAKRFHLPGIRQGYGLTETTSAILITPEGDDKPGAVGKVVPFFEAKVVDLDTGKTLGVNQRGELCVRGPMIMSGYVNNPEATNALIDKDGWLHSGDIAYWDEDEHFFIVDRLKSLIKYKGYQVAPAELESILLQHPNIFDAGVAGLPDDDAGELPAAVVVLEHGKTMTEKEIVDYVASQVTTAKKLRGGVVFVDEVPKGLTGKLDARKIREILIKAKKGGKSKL
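Biochemical qHTS of compounds, final roughly 60 µM downward over six points, against 10 nM purified firefly luciferase using Km concentrations of substrates (10 uM D-luciferin, 10 uM ATP) in Tris acetate pH 7.5 buffer; luminescence output.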
Luc counter = Counterscreen for Luciferase (Kinase-Glo TM) Inhibition; Luciferin 4-monooxygenase (Photuris pensylvanica), Q27757; Kinase-Glo luciferase, ATP luminescence, 8 min; Potency, µM (titrated, usually from 38.3 µM), for the others: at the highest dose activity change, negative = inhibition, actives largely listed as inhibitors; hit rate 0.28% among 200,000; AID 1379, 2008; also: % is scaled to controls: 0 for no effect and ±100 for the full control effect; nearly all actives have a fitted effect of over 60% in size
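Substrate mix (final 50 mM imidazole pH 7.2, 50 mM KCl, 7 mM MgCl2, 10 uM ATP, 0.01% Tween 20, 0.05% BSA) plus pin-tool compound, then Kinase-Glo detection mix; 8 min ambient, luminescence read.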
An asterisk follows results filed as active; ? = inconclusive; . = no result given; [ ] = dose if it differs, or a comment. Calls follow the shape of the dose curve; as a rule, active = well fitted curve in the direction sought with a large enough effect; inconclusive = small, poorly fitted or top-dose-only effect, or another doubt; inactive = no such curve, though single readings can be large; an effect the other way counts as inactive or inconclusive. Potency is read from the fitted curve at half-maximal effect.

SMILES	ELG1 genotoxic	NPC1 promoter act	Rab9 prom act	SMN2 splice enh	FLuc counter	Luc counter
O=C(Nc1nc2ccccc2[nH]1)C1CCCO1 (stereo unspecified)	15.7%	?	?	28.8%	?	-12.6%
COc1ccc(-n2nc(C(=O)NCC(=O)N3CCCCC3)c3ccccc3c2=O)c(OC)c1	?	23.0%	?	.	3.79µM*	.
COCc1nnc(NC(=O)c2cccs2)s1	1.6%	-7.3%	-7.5%	14.0%	-1.0%	-0.4%
COc1ccc(-c2cc(C(F)(F)F)nc(SCC(=O)N3CCCCC3)n2)cc1	.	.	.	8.3%	-2.5%	.
S=C(Nc1ccccc1)c1ccccn1	?	3.55µM*	2.82µM*	?	8.49µM*	-9.7%
Clc1ccc2c(c1)N(CCCN1CCCC13CCCCC3)c1ccccc1S2	.	.	.	2.1%[9.22 µM]	.	-0.9%[7.66 µM]
O=C(c1cc(F)cc(F)c1)N1CCC(c2nc(-c3ccc(S(=O)(=O)N4CCCC4)cc3)no2)CC1	.	.	.	2.4%	-14.6%	.
COc1ccc(/C=N/Nc2cc(C)nc(N3CCOCC3)n2)c(OC)c1	6.2%	0.3%	0.2%	.	2.39µM*	.
O=C(N/N=C/c1cccc(Oc2ccccc2)c1)c1ccc(O)cc1O	1.0%	1.3%	12.9%	.	16.9µM*	.
Cc1cc(N2CCN(C)CC2)nc2ccc(NC(=O)c3ccc(C(C)(C)C)cc3)cc12	.	.	.	-96.7%	?	.
CC1(C)CCC(=O)N[C@H]1CC(=O)C[C@H]1NC(=O)CCC1(C)C	.	.	.	-7.4%[9.22 µM]	.	-2.2%[7.66 µM]
CCc1ccc(C(=O)COC(=O)c2cncc(Br)c2)cc1	-4.7%	-4.1%	-6.9%	-18.5%	15.1µM*	-2.0%
CCN(C(=O)c1cc(S(=O)(=O)N2CCCC2)cn1C)c1ccc(OC)cc1	.	.	.	.	0.6%	.
COC(=O)c1ccc(NC(=O)CCc2c(C)nn(-c3ccc(N4CCCCC4)nn3)c2C)cc1	.	.	.	.	9.53µM*	.
Cc1ccc(N=Nc2c(N)[nH]n3c(=O)cc(-c4ccccc4)nc23)cc1	1.5%	0.9%	-3.1%	-74.1%	9.53µM*	-2.1%
Cc1ccc(C)c(N=Cc2c(O)c3ccccc3oc2=O)c1	0.6%	-1.7%	-1.0%	.	3.01µM*	.
Cc1cc(-c2nc3ncccc3o2)ccc1N	?	?	?	11.2µM*	16.9µM*	-24.6%
N#C/C(=C/c1ccc(O)c([N+](=O)[O-])c1)C(=O)Nc1ccccc1	-4.7%	-30.5%	-6.7%	.	13.5µM*	.
Cc1ccc(CNC(=O)c2cc3c(=O)n(Cc4ccco4)ccc3nc2C)cc1	.	.	.	.	-7.5%	.
O=C(O)c1ccccc1-c1csc(-c2ccccc2)n1	?	?	3.98µM*	?	15.1µM*	-0.3%
Cc1ccc2cc3cc(C(=O)NC4CC4)oc3nc2c1	?	3.98µM*	2.51µM*	.	10.7µM*	.
Cc1ccc(-c2cc(C(=O)Nc3nn[nH]n3)c3ccccc3n2)cc1	-1.5%	7.0%	3.4%	-9.6%	3.79µM*	-3.9%
CN1CCN(C(CNC(=O)C(=O)Nc2ccc(Cl)cc2)c2cccnc2)CC1 (stereo unspecified)	.	.	.	.	-4.3%	.
C=CCOC(=O)N[C@H](/C(C(=O)OC)=C(\C)NCc1ccccc1)c1ccc(Br)cc1	.	.	.	0.8%	.	-8.4%
CCc1nnc(NC(=O)c2ccc3c(=O)n4c(nc3c2)CCCCC4)s1	5.9%	13.0%	26.6%	.	26.9µM*	.
SMILES	ELG1 genotoxic	NPC1 promoter act	Rab9 prom act	SMN2 splice enh	FLuc counter	Luc counter
COc1cccc(OCc2cc(C(=O)NC3CCOCC3)no2)c1	?	?	?	.	23.9µM*	.
COc1cn(-c2ccccc2)nc1C(=O)Nc1ccc(C)cc1	-7.4%	?	?	.	8.49µM*	.
COC(=O)c1ccccc1NC(=O)c1cc2ccccc2o1	-0.7%	?	?	.	13.5µM*	.
Oc1[nH]c(=S)sc1C=C1N=c2ccccc2=N1	?	?	26.9%	.	6.01µM*	.
CCCCN(C)CCCNC(=O)C1CCN(c2nc3ccc(CC)cc3s2)CC1	.	.	.	-8.0%	15.1µM*	.
Cc1ccc(C)c(NC(=O)c2cnn3ccccc23)c1	?	2.2%	7.0%	-5.0%	?	1.3%
CS(=O)(=O)c1ccc2nc(NC(=O)CS(=O)(=O)Cc3ccccc3)sc2c1	0.9%	1.0%	10.6%	-5.9%	16.9µM*	7.1%
Cc1ccccc1-n1c(SCc2csc(Nc3ccccc3)n2)nnc1-c1cccnc1	-8.0%	0.3%	-1.1%	-13.0%	?	3.1%
CCOc1ccc(C(=O)Nc2ccc3c(c2)OCCO3)cc1[N+](=O)[O-]	-13.4%	0.1%	21.0%	-27.7%	?	-0.8%
O=C(CSc1ccc(-c2nc3ccccc3[nH]2)cn1)Nc1ccc(S(=O)(=O)N2CCCC2)cc1	-0.8%	-4.4%	-2.2%	18.9%	4.78µM*	-2.4%
COC(=O)[C@H](Cc1ccccc1)NC(=O)O[C@@H]1C(=O)c2ccc(OC)cc2O[C@H]1c1cccc(C(F)(F)F)c1	.	.	.	-2.8%	.	0.8%
COCC1CCN(C(=O)C2CCC(=O)N(C3CCCC3)C2)CC1 (stereo unspecified)	5.5%	-3.5%	5.3%	.	-13.7%	.
CCCCCc1ccc(-c2ccc(Br)cc2)nc1	.	.	.	-1.5%	2.13µM*	.
CCOC(=O)c1ccc(NC(=O)CC2C(=O)N(c3ccc(F)cc3)C(=O)N2Cc2cccnc2)cc1 (stereo unspecified)	.	.	.	.	-18.9%	.
O=C(O)c1ccc(Cl)c(S(=O)(=O)Nc2ccccc2N2CCOCC2)c1	-0.8%	-4.4%	-3.2%	-3.9%	-5.2%	8.8%
Cc1ccccc1NC(=O)CN1C(=O)CCn2nc(-c3cccn3C)cc21	.	.	.	.	-2.7%	.
Cc1ccc(-c2cc(C(=O)N3CCN(C4CCS(=O)(=O)C4)CC3)c3ccccc3n2)cc1 (stereo unspecified)	-0.5%	23.5%	14.0%	.	.	.
CC(C)c1ccc(OCc2cccc(C(=O)N/N=C/c3cccnc3)c2)cc1	0.461µM*	0.282µM*	?	0.224µM*	0.849µM*	-3.5%
CCN(c1ccc(C)cc1C)S(=O)(=O)c1nnc(NC(=O)CC(C)C)s1	.	.	.	.	1.3%	.
Cn1c(=O)c2sccc2n2c(CCCC(=O)Nc3ccc(Oc4ccccc4)cc3)nnc12	.	.	.	.	-19.3%	.
O=C(N[C@H]1CC1c1ccccc1)c1ccc([N+](=O)[O-])cc1 (stereo partly specified)	?	1.12µM*	0.708µM*	.	5.36µM*	.
Cc1cccc(N2CCN(S(=O)(=O)c3ccc(-c4cnc(C5CC5)o4)cc3)CC2)c1C	.	.	.	.	-2.8%	.
CCN=C1S/C(=C\c2ccc(N3CCOCC3)cc2C)C(=O)N1CC	-1.6%	-15.6%	-15.5%	-11.6%	-8.7%	-1.7%
